PubChem BioAssay (NCATS)
Records with an inconclusive call do not appear. Activity calls are given as the source filed them. The call rests on the fitted dose curve. Starred links: 1 amine or outer side, 2 acyl side, 3 side chain; linkers in the order of their positions; H or OH if unused. Non-standard residues stand in square brackets, D forms with d. Residues, ends and D or L forms follow the SMILES beside them. X1 = CCCCCCCCCC(=O)[C@H](C(=O)[*:2])[C@@H]1CNC(=O)[C@@H](N[*:1])CS1

What was measured:
[1] = qHTS for inhibitors of Rabies Virus screened against the NCATS CANVASS Library (AID 1347402); further: series mostly up to about 46 µM; 0% is about no effect
[2] = qHTS drug screen for cell cycle checkpoint inhibitors in PARPi-resistant BRCA-mutant ovarian cancer cell lines. (AID 1963452); conditions: PEO1/OlaR viability, CellTiter-Glo luminescence, 96 h; for Z-AUC: stronger effect = lower value; further: potency means the concentration at half of the fitted maximal effect
Outline: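 PEO1, PEO4 and PEO1/OlaR ovarian cancer cells, 600 per well, exposed 96 h at 37C to a dilution series. Viability read by CellTiter-Glo luminescence, normalized to DMSO and empty wells; activity summarized as Z-AUC.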

[3] = measured here: PEO1 parental Z-AUC

C/C=C/[C@H]1[C@H]2C(=O)c3c(O)c(C)c(O)c(C)c3[C@]1(C(=O)O)C(=O)C=C2C
outcome [1]: inactive

COc1ccc([C@@H]2c3cc4c(cc3C(=O)C(C)C2C)OCO4)cc1OC (stereo not given in full)
outcome [1]: inactive

CCCCCCCCCC(=O)[C@@H]1C(=O)N[C@@H](CC(C)C)C(=O)N[C@H](C)C(=O)N2CCC[C@H]2C(=O)N[C@@H](C(C)C)C(=O)N[C@H]2CS[C@H]1CNC2=O (cyclo(L[dA]PV[X1]))
outcome [1]: inactive

CC[C@@H]1C[C@@]2(CC)OC(=O)[C@@]3(CC)[C@H](CC)[C@@H]1[C@@H]23
outcome [1]: inactive

C[C@@H]1C(=O)[C@]23CC[C@H]1C[C@]21O[C@H]2C(C)(C)C=CC(=O)[C@@]23COC1=O
outcome [1]: inactive

O=C(O)[C@@]12COC3(O)C1CCN1CC[C@H]3[C@@H]1c1c2[nH]c2ccccc12
outcome [1]: inactive

C=CC(CCCCC)C1C(=O)NC(=O)C1C(=O)C1C2C(C)CC(C(=O)O)CC2CC1(O)C(=O)/C=C/C (stereo not given)
outcome [1]: inactive

CO[C@H]1[C@@H](OC(=O)/C(C)=C\[C@@H]2O[C@@H]2[C@H]2O[C@H]2C)[C@H](O)[C@H](OCC23C[C@@H]4[C@H](C)CC[C@H]4C4(C=O)CC2C=C(C(C)C)C34C(=O)O)O[C@@H]1C (stereo not given in full)
outcome [1]: inactive

[C-]#[N+][C@@]12C(=O)[C@@H]3[C@@H](O[C@@]4(C(=O)N(C)c5cccc1c54)C3(C)C)C(=O)[C@@]2(C)C=C
outcome [1]: inactive

O=C1OC(CCO)c2cccc(O)c21 (stereo not given)
outcome [1]: inactive

COC(=O)[C@@]1(C)CCC[C@]2(C)c3cc(OC)ccc3CC[C@@H]12
outcome [1]: inactive

C/C=C/C1C=CC2CC(C)CC(C)C2C1C(=O)CC(=O)NC(CO)C/C=C/CCCCC (stereo not given)
outcome [1]: inactive

O[C@H]1c2ccccc2-c2c3c(cc4c2[C@@H]1NCC4)OCO3
outcome [1]: inactive

CO/C1=C/C(C)=C\[C@@H](C)[C@@H](O)[C@@H](C)C/C(C)=C\C=C/[C@H](OC)[C@@H]([C@@H](C)[C@@H](O)[C@H](C)[C@@]2(O)C[C@@H](O)[C@H](C)[C@@H](C(C)C)O2)OC1=O
Z-AUC [2]: -2.07 (inactive) | Z-AUC [2, 3]: -2.1 | Z-AUC ([2]; measured here: PEO4 Z-AUC): -2.32

COC[C@H]1OC(=O)c2coc3c2[C@@]1(C)C1=C(C3=O)[C@@H]2CC[C@H](O)[C@@]2(C)C[C@H]1OC(C)=O
Z-AUC [2]: 0.029 (inactive) | Z-AUC [2, 3]: -0.102 | Z-AUC ([2]; measured here: PEO4 Z-AUC): 0.779

COC(=O)[C@@]12OC[C@]34[C@H]([C@@H](O)[C@@H]1O)[C@@]1(C)CC(=O)C(O)=C(C)[C@@H]1C[C@H]3OC(=O)[C@H](OC(=O)/C=C(\C)C(C)C)[C@@H]24
Potency [2]: 0.174 µM (active) | Z-AUC [2, 3]: -2.46 | Z-AUC ([2]; measured here: PEO4 Z-AUC): -2.64

Cn1c(/C=C/CO)c(CO)c2c1C(=O)C=C(N1CC1)C2=O
Z-AUC [2]: -0.176 (inactive) | Z-AUC [2, 3]: -0.939 | Z-AUC ([2]; measured here: PEO4 Z-AUC): -0.899

C=C(C)[C@@H]1CCC(C)=C[C@H]1c1c(O)cc(CCCCC)cc1O
Z-AUC [2]: -0.487 (inactive) | Z-AUC [2, 3]: 0.125 | Z-AUC ([2]; measured here: PEO4 Z-AUC): 0.904

CC(N[C@H]1C[C@@H]1c1ccccc1)c1ccc2c(c1)OCCO2 (stereo not given in full)
Z-AUC [2]: -0.77 (inactive) | Z-AUC [2, 3]: 0.195 | Z-AUC ([2]; measured here: PEO4 Z-AUC): -0.131

CN1CC[C@]23c4ccccc4N[C@H]1[C@]21CCN(C)[C@H]3Nc2ccccc21
outcome [1]: inactive

O=C1CC(c2ccc(O)cc2)Oc2cc(O)cc(O)c21 (stereo not given)
outcome [1]: inactive

C[C@@]12CCC[C@@](C)(C(=O)O)[C@H]1CC[C@@]13C[C@@H](CC[C@H]12)[C@](C)(O)C3
outcome [1]: inactive

C=C1C[C@@]23C=CC(=O)[C@@](C)(CCC(=O)Nc4c(O)ccc(C(=O)O)c4O)C2C[C@@H]1CC3O (stereo not given in full)
outcome [1]: inactive

C[C@@H](C1CC[C@@]2(O)C3=CC(=O)[C@@H]4C[C@@H](O)[C@@H](O)C[C@]4(C)[C@H]3CC[C@]12C)[C@H](O)CCC(C)(C)O (stereo not given in full)
Z-AUC [2]: 0.596 (inactive) | Z-AUC [2, 3]: 0.976 | Z-AUC ([2]; measured here: PEO4 Z-AUC): 1.02

O=C(CBr)N1CC([N+](=O)[O-])([N+](=O)[O-])C1
Z-AUC [2]: 1.13 (inactive) | Z-AUC [2, 3]: 0.0375 | Z-AUC ([2]; measured here: PEO4 Z-AUC): 1

CC(C)(O)/C=C\C(=O)[C@](C)(O)[C@H]1[C@H](O)C[C@]2(C)[C@@H]3CC=C4[C@@H](C=C(O)C(=O)C4(C)C)[C@]3(C)C(=O)C[C@@]12C
Z-AUC [2]: -2.52 (inactive) | Z-AUC [2, 3]: -1.67 | Z-AUC ([2]; measured here: PEO4 Z-AUC): -2.46

Cn1c(COP(=O)(NCCBr)NCCBr)cnc1[N+](=O)[O-]
Z-AUC [2]: 0.865 (inactive) | Z-AUC [2, 3]: 0.833 | Z-AUC ([2]; measured here: PEO4 Z-AUC): 1.09

Cc1c(N)nc([C@H](CC(N)=O)NC[C@@H](N)C(N)=O)nc1C(=O)N[C@H](C(=O)N[C@@H](C)[C@H](O)[C@@H](C)C(=O)N[C@@H](C(=O)NCCc1nc(-c2nc(C(=O)NCCC[S+](C)C)cs2)cs1)[C@@H](C)O)C(O[C@H]1O[C@H](CO)[C@H](O)[C@@H](O)[C@H]1O[C@H]1O[C@H](CO)[C@@H](O)[C@H](OC(N)=O)[C@@H]1O)c1cnc[nH]1 (stereo not given in full)
Z-AUC [2]: -0.673 (inactive) | Z-AUC [2, 3]: -1.76 | Z-AUC ([2]; measured here: PEO4 Z-AUC): 0.233
